Data as given in PubChem BioAssay (NCATS).
“And” between values parts separate entries of the source, which are not always exact repeats. Identical values can stand only once. Records with an inconclusive call do not appear. The source made the active and inactive calls. Calls come from the whole dose curve; as a rule, active = well fitted curve in the direction sought with a large enough effect; inconclusive = small, poorly fitted or top-dose-only effect, or another doubt; inactive = no such curve, though single readings can be large; an effect the other way counts as inactive or inconclusive.

Tests used:
[1] = molecular target: Cellular tumor antigen p53 (Homo sapiens) (UniProt P04637); experiment: Primary qHTS for small molecule compounds that upregulate eGFP-tagged delta133p53alpha (in N-terminal) cells. (AID 2060322); details: NCI-H358 eGFP-delta133p53alpha fluorescence, 24 h; activation: hits give high values;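 note: cells pre-induced with doxycycline then dosed without doxycycline; series mostly up to about 56 µM; 0% = DMSO vehicle and 100% = reference activator; nearly all actives have a fitted effect of over 75% in size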
In short: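 NCI-H358 cells pre-induced 24 h with 10 ng/ml doxycycline for eGFP-delta133p53alpha, plated dox-free and exposed 24 h at 37C to titrated compounds. Fixed, Hoechst-stained; gated GFP peak intensity by laser scanning cytometry, normalized to DMSO (0%) and 57.5 uM 5-azacytidine (100%).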

[2] = molecular target: Aldehyde dehydrogenase, mitochondrial (Homo sapiens) (UniProt P05091); experiment: qHTS for Inhibitors of the Aldehyde Dehydrogenase Family (ALDH2) Primary screen (AID 2061308);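 note: plate controls were vehicle for no effect and reference inhibitor for full effect; nearly all actives have a fitted effect of over 55% in size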
[3] = molecular target: Retinaldehyde dehydrogenase 3 (Homo sapiens) (UniProt P47895); experiment: qHTS for Inhibitors of the Aldehyde Dehydrogenase Family (ALDH1A3) Primary screen (AID 2061315);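 note: plate controls were DMSO vehicle for no effect and reference inhibitor for full effect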

Cellular tumor antigen p53 (Homo sapiens), sequence (P04637 whole entry, looked up): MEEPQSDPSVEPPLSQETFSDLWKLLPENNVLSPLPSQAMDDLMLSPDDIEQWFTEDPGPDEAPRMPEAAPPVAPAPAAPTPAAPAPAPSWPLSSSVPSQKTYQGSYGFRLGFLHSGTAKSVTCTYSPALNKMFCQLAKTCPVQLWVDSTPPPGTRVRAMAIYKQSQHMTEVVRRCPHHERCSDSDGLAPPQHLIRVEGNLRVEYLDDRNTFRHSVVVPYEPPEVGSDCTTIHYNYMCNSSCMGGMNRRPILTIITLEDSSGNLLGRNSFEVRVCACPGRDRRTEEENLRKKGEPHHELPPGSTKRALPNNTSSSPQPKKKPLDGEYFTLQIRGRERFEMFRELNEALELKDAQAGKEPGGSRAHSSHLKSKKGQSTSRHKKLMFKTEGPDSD

CN[C@H](C(=O)N[C@H](C(=O)N(C)[C@H](/C=C(\C)C(=O)O)C(C)C)C(C)(C)C)C(C)(C)c1ccccc1
inactive: activation [1] 15.8% | Potency [2] | Potency [3]

COc1cc(-c2nc(N[C@H](CO)Cc3ccccc3)ccc2C(=O)NCCOc2ccccc2)cc(OC)c1OC
inactive: activation [1] -11.9% | Potency [2] | Potency [3]

CC1(C)C[C@H](O)C[C@@]2(C)OC(=O)C=C12
inactive: activation [1] 19.6% | Potency [2] | Potency [3]

CN(C)C(=O)CNC(=O)Cc1ccccc1
inactive: activation [1] 5.02% | Potency [2] | Potency [3]

C=C(C)[C@@H]1CC[C@]2(C(=O)O)CC[C@]3(C)C(CCC4[C@@]5(C)C[C@@H](O)[C@H](O)C(C)(C)C5CC[C@]43C)C12 (some centres not stated)
inactive: activation [1] -10.7% | Potency [2] | Potency [3]

O=C(OCc1ccccc1O[C@@H]1O[C@H](CO)[C@@H](O)[C@H](O)[C@H]1O)C1(O)C=CCCC1O (some centres not stated)
inactive: activation [1] -2.29% | Potency [2] | Potency [3]

C=C(C)[C@@H]1CC[C@]2(C)CC[C@]3(C)C(CCC4[C@@]5(C)CC[C@H](O)C(C)(C)C5CC[C@]43C)C12 (some centres not stated)
inactive: activation [1] -19.6% | Potency [2] | Potency [3]

CC(NC(=O)C(O)C(C)C)C(=O)NC1C(=O)N(C)CCc2ccccc21 (configuration not stated)
inactive: activation [1] 2.39% | Potency [2] | Potency [3]

Cc1ccc2c(c1)C=Cc1cc(C)ccc1C2c1cn(Cc2ccc(C(=O)Nc3nn[nH]n3)o2)c(=O)[nH]c1=S
inactive: activation [1] -8.33% | Potency [2] | Potency [3]

CC(C)C1(O)C=C2C(=O)CC3C(C)(C(=O)O)CCCC3(C)C2CC1 (configuration not stated)
inactive: activation [1] -12.2% | Potency [2] | Potency [3]

CC1(C)CC2=C3C=CC4C5(C)CCC(O)C(C)(C)C5CCC4(C)C3(C)CCC2(C)C(O)C1 (configuration not stated)
inactive: activation [1] -8.04% | Potency [2] | Potency [3]

COC(=O)C1=CO[C@@H](O[C@@H]2O[C@H](CO)[C@@H](O)[C@H](O)[C@H]2O)C2C1CC(O)C2C (some centres not stated)
inactive: activation [1] 2.29% | Potency [2] | Potency [3]

COc1cc2c(c(OC)c1CC=C(C)C)C[C@H](c1ccc(O)cc1O)CO2
inactive: activation [1] 12.5% | Potency [2] | Potency [3]

CC/C=C\CCO[C@@H]1O[C@H](CO)[C@@H](O)[C@H](O)[C@H]1O
inactive: activation [1] -18.3% | Potency [2] | Potency [3]

CCOCc1cc(OC)c(-c2ccc(C[C@H](NC(=O)c3c(F)cccc3F)C(=O)O)cc2)c(OC)c1
inactive: activation [1] -5.67% | Potency [2] | Potency [3]

O=C(OCCOCCO)c1ccccc1Nc1cccc(C(F)(F)F)c1
inactive: activation [1] -13% and -1.67% | Potency [2] | Potency [3]

COc1cc(/C=C2\CC[C@H]3COC[C@@H](c4cc(F)c(F)c(F)c4)N3C2=O)ccc1-n1cnc(C)c1
inactive: activation [1] -13.7% | Potency [2] | Potency [3]

COc1c2c(c(C)c3c1C(=O)OC3)O[C@@]1(C)C[C@@H](OC(C)=O)[C@]34O[C@](OC)(CC[C@]3(C)[C@H]1C2)OC4(C)C
inactive: activation [1] -5.36% | Potency [2] | Potency [3]

COC(=O)[C@@]1(C)CC[C@]2(C(=O)O[C@@H]3O[C@H](CO)[C@@H](O)[C@H](O)[C@H]3O)CC[C@]3(C)C(=CCC4[C@@]5(C)CC[C@H](O[C@@H]6O[C@H](C(=O)O)[C@@H](O)[C@H](O)[C@H]6O)C(C)(C)C5CC[C@]43C)[C@@H]2C1 (some centres not stated)
inactive: activation [1] -16.8% | Potency [2] | Potency [3]

C=C(CO[C@@H]1O[C@H](CO[C@@H]2OC[C@](O)(CO)[C@H]2O)[C@@H](O)[C@H](O)[C@H]1O)C1Cc2cc(C(C)=O)ccc2O1 (some centres not stated)
inactive: activation [1] -12.2% | Potency [2] | Potency [3]

C[C@@H]1N[C@H]2N(C1=O)c1ccccc1[C@@]2(O)C[C@@H]1C(=O)N[C@@H](C)c2nc3ccccc3c(=O)n21
inactive: activation [1] -22.9% | Potency [2] | Potency [3]

COc1ccc(C2C(C(=O)O)C(C(=O)O)C2c2ccc(OC)cc2O[C@@H]2O[C@H](CO)[C@@H](O)[C@H](O)[C@H]2O)c(O[C@@H]2O[C@H](CO)[C@@H](O)[C@H](O)[C@H]2O)c1 (some centres not stated)
inactive: activation [1] 7.63% | Potency [2] | Potency [3]

CC(C)(C)OC(=O)c1ncn2c1C(C)(C)Nc1ccccc1-2
inactive: activation [1] -12.5% | Potency [2] | Potency [3]

CC[C@@H](C)[C@@H]1OC2(C=C[C@H]1C)C[C@@H]1C[C@H](C/C=C(\C)[C@H](O[C@H]3C[C@H](OC)[C@H](O[C@H]4C[C@H](OC)[C@H](NC(C)=O)[C@H](C)O4)[C@H](C)O3)[C@H](C)/C=C/C=C3\CO[C@H]4[C@H](O)C(C)=C[C@@H](C(=O)O1)[C@@]34O)O2 (some centres not stated)
inactive: activation [1] 24.3% | Potency [2] | Potency [3]
